# From ChEMBL document CHEMBL3988442, “University of Dundee, Small-Polar-MMV Screening Library” (2021)
# Among all 69,000 compounds or so, about 1,000 (1.4%) showed an effect of 50% or more. The full list was thinned out, with strong results kept by preference.
# Tested on: Leishmania donovani
# Experiment: Leishmania intramacrophage assay
# Type: functional, organism-based
# Parameters: scale not given: in the data most compounds retested in dose-response had high values
structure (smiles),measurement,setting,value
CN1CCC(NCC(O)c2cccc(OCc3ccccc3)c2)CC1 (stereo not drawn),Percent Effect,"30.3 µM, […]",100.4%
c1ccc(COc2cccc(CNC3CCc4ncnn4C3)c2)cc1 (stereo not drawn),Percent Effect,30 µM,-0.9201%
COc1cccc(C(O)CNC(=O)CC2CCCCC2)c1 (stereo not drawn),Percent Effect,"30.3 µM, […]",-1.709%
OC(CNC1CCSCC1)c1cccc(OCc2ccccc2)c1 (stereo not drawn),Percent Effect,"30.3 µM, […]",77.88%
CCN1CCC(CC(=O)NCC(O)c2cccc(OC)c2)CC1 (stereo not drawn),Percent Effect,"30.3 µM, […]",23.15%
OC(CNC1CCOCC1)c1cccc(OCc2ccccc2)c1 (stereo not drawn),Percent Effect,"30.3 µM, […]",10.21%
CN(Cc1cnn(C)c1)C(=O)Cc1ccc2c(c1)OCCO2,Percent Effect,"30.3 µM, […]",1.956%
COCCCN(C)C1CCCN(Cc2noc(C)n2)C1 (stereo not drawn),Percent Effect,"30 µM, 30.03 µM",26.31%
Cc1nc(CN(C)C2CCN(Cc3cccc4c3OCCO4)C2)no1 (stereo not drawn),Percent Effect,30 µM,6.673%
Cn1ccnc1CCNC(=O)NCCC1CCCCO1 (stereo not drawn),Percent Effect,"30.3 µM, […]",11.89%
O=C(C1CCOC1)N1C[C@H]2CN(c3ccccc3)C(=O)[C@H]2C1 (stereo partly drawn),Percent Effect,"30.3 µM, […]",6.072%
Cc1ncncc1C(=O)NCCN1CCC(C)CC1,Percent Effect,"30.3 µM, […]",57.89%
CC1CCN(CCNC(=O)c2cncnc2C(C)C)CC1,Percent Effect,"30 µM, 30.03 µM",11.52%
CCc1ncncc1C(=O)NCCN1CCC(C)CC1,Percent Effect,"30 µM, 30.03 µM",18.33%
Cn1cnnc1C1CCCN(C(=O)NCCOc2ccccc2)C1 (stereo not drawn),Percent Effect,"30 µM, 30.03 µM",2.584%
CCc1nc(C2CCCN2C(=O)CCc2cscn2)no1 (stereo not drawn),Percent Effect,30 µM,-30.43%
Cc1cccc(CN(Cc2ccccn2)S(=O)(=O)N(C)C)c1,Percent Effect,"30.3 µM, […]",9.457%
CCN(Cc1cccc(Cl)c1)Cc1ncc(C(C)(C)C)o1,Percent Effect,"30.3 µM, […]",12.9%
Cc1cccc(CN(Cc2ccccn2)Cc2ncc(C(C)(C)C)o2)c1,Percent Effect,"30.3 µM, […]",68.09%
Cc1ccc(F)c(C(=O)N2C[C@@H](C(=O)O)[C@H](c3ccncc3)C2)c1Cl,Percent Effect,"30.3 µM, […]",16.35%
O=S1(=O)CCC(c2nc(-c3cccc(Br)c3)no2)C1 (stereo not drawn),Percent Effect,"30.3 µM, […]",2.793%
COCCN(Cc1cnn(C)c1)CC1CCOC1 (stereo not drawn),Percent Effect,"30.3 µM, […]",-5.95%
COCCN(Cc1cnn(C)c1)CC1CCN(C(C)C)CC1,Percent Effect,"30.3 µM, […]",53.86%
COCCN(Cc1cnn(C)c1)Cc1ccc(C)o1,Percent Effect,"30.3 µM, […]",22%
c1ccc2c(N3CCCC3Cn3cccn3)ncnc2c1 (stereo not drawn),Percent Effect,"30 µM, 30.03 µM",38.82%
Cc1nccn1CC1CCCN1S(=O)(=O)Cc1ccccc1F (stereo not drawn),Percent Effect,"30 µM, 30.03 µM",17.08%
COCc1noc(-c2cc(Cl)c3c(c2)OCO3)n1,Percent Effect,"30.3 µM, […]",-15.75%
O=C(CCn1c(=O)oc2ccccc21)NCC(O)c1ccccc1 (stereo not drawn),Percent Effect,"30.3 µM, […]",50.97%
O=C(CCn1c(=O)oc2ccccc21)NCC(O)c1ccc(Cl)cc1 (stereo not drawn),Percent Effect,"30.3 µM, […]",46.94%
O=C(CCn1c(=O)oc2ccccc21)NCC(O)c1ccc(F)c(F)c1 (stereo not drawn),Percent Effect,"30.3 µM, […]",41.71%
OC1=C2C(=Nc3n[nH]c(O)c3C2c2ccccc2Cl)CCC1 (stereo not drawn),Percent Effect,"30.3 µM, […]",11.34%
CN(C)c1cncc(C2CCN(CCO)CC2)n1,Percent Effect,"30 µM, 30.03 µM",34.76%
COCC(=O)N1Cc2nccn2CC(CN(C)Cc2cccnc2)C1 (stereo not drawn),Percent Effect,"30.3 µM, […]",24.51%
CN(Cc1cccnc1)CC1CN(C(N)=O)Cc2nccn2C1 (stereo not drawn),Percent Effect,"30.3 µM, […]",59.79%
CCC(=O)N1Cc2nccn2CC(CN(C)Cc2cccnc2)C1.O=C(O)C(F)(F)F.O=C(O)C(F)(F)F (stereo not drawn),Percent Effect,"30 µM, 30.03 µM",14.09%
NC(=O)CCn1cc(CNCCCc2ccccc2O)c2ccccc21,Percent Effect,"30.3 µM, […]",30.89%
Cc1ccsc1CNCC1CCCN1c1cccnn1 (stereo not drawn),Percent Effect,30 µM,29.66%
CC(C)N1CCC2(CCCN(Cc3ccc(F)cc3)C2=O)C1 (stereo not drawn),Percent Effect,"30.3 µM, […]",12.06%
CCCc1cc(N2CCC(N[C@H]3CC[C@H](O)CC3)CC2)nc(C)n1,Percent Effect,"30.3 µM, […]",8.442%
Cc1nn(C)c2cn(CC(=O)N3CCN(c4ccccc4)CC3)nc12,Percent Effect,"30.3 µM, […]",30.49%
CN1CCN(c2ccc(Br)cc2NC(=O)c2ccco2)CC1,Percent Effect,"30.3 µM, […]",53.58%
CN1CCN(c2ccc(Cl)cc2NC(=O)c2ccco2)CC1,Percent Effect,"30.3 µM, […]",18.57%
CN1CCN(c2ccccc2NC(=O)c2ccco2)CC1,Percent Effect,"30.3 µM, […]",13.32%
Cc1ccc(C(=O)O)cc1-c1cccc2c1CCNC2,Percent Effect,"30.3 µM, […]",17.04%
O=C(c1ccnnc1)N1C[C@H](OCC2CC2)[C@H]2COC[C@H]21,Percent Effect,"30.3 µM, […]",15.2%
CCOc1ccc(Cl)c(C(=O)NC(C(N)=O)c2ccccc2)n1 (stereo not drawn),Percent Effect,"30.3 µM, […]",28.97%
Cc1cccc(CN2C(=O)CC[C@@H]3[C@H]2CCN3Cc2ccc(C)s2)n1.O=C(O)C(F)(F)F.O=C(O)C(F)(F)F,Percent Effect,"30 µM, 30.03 µM",7.01%
Cc1cc(C)cc(-n2ncc3c2CCCC3N)c1 (stereo not drawn),Percent Effect,"30.3 µM, […]",79.9%
Cc1ccc(-n2ncc3c2CCCC3N)cc1C (stereo not drawn),Percent Effect,"30.3 µM, […]",72.93%
Cc1ccc(-n2ncc(C(=O)N(C)C3CCN(C)CC3)c2N)cc1C,Percent Effect,"30.3 µM, […]",14.5%
NC1CCCc2c1cnn2-c1cc(F)cc(F)c1 (stereo not drawn),Percent Effect,"30.3 µM, […]",-4.914%
CN(C)S(=O)(=O)NC1CCCc2c1cnn2-c1ccc(C(C)(C)C)cc1 (stereo not drawn),Percent Effect,"30.3 µM, […]",27.24%
CC(C)(C)c1ccc(-n2ncc3c2CCCC3N)cc1 (stereo not drawn),Percent Effect,"30.3 µM, […]",27.02%
